Bioassay records: PubChem, several laboratories
M1 ag: M1 muscarinic receptor agonism; AID 626; 64,000 compounds, 3% hits; CHO-M1 cells, Fluo-4 calcium fluorescence, agonist mode; hits give high values; B-score at 10 µM;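 active means fluorescence rise, raw or as B-score row- and column-corrected plate score, outside the 99.7% band of its plate's samples, either direction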
M1 antag: blocks the rat M1 muscarinic receptor response to acetylcholine. B-score at 10 µM. CHO-M1 cells, Fluo-4 calcium, ACh EC80 antagonist mode; hits give low values. 64,000 compounds, 3.4% hits;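 active means calcium fluorescence response, raw or row-and-column corrected B-score, differing from the plate sample mean either way at a set confidence level, mostly lower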
Target sequence (P08482 whole entry, looked up): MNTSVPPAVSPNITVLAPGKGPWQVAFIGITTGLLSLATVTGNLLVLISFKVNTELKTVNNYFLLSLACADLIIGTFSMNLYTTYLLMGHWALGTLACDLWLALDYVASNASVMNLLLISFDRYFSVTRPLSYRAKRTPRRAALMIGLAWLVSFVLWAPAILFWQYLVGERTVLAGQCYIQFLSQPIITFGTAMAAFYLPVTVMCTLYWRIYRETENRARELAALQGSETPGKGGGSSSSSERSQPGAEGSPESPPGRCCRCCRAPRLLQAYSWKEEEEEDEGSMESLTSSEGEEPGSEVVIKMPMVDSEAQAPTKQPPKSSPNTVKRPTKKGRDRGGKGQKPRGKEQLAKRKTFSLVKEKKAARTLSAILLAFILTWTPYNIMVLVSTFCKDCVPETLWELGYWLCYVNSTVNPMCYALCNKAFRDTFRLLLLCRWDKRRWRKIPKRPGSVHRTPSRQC
hDAT+cocaine: modulates human dopamine transporter uptake under cocaine; AID 449768; LLC-PK1 hDAT cells, [14C]-dopamine uptake with cocaine IC80; actives deviate in either direction; B-score at 10 µM; Q01959; 110,000 compounds, 1.3% hits;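 active means Z score or B-score, a plate-position-corrected score, falls beyond the plate's 99.7% confidence bounds, in either direction; inactive means both scores lie inside the 99.7% bounds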;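 further: scored against the spread of the other compound wells on the same plate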
D1 allo mod: allosterically modulates the human D1 dopamine receptor; 58,000 compounds, 5.9% hits; HEK293 D1, CRE-luciferase, dopamine EC30 potentiation; actives deviate in either direction; P21728; AID 641; B-score at 10 µM;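 active means luminescence count or its row- and column-corrected plate score outside the 99.7% band of the plate's sample wells, on either side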
FXIIa inh mix: factor XIIa (human) inhibition, mixture screen; P00748; purified FXIIa, fluorogenic substrate, pooled mixtures; inhibition, % at 5 µM; 62,000 compounds, 0.2% hits; AID 684;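 further: 0% = enzyme without compound and 100% = no enzyme blank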
FXIa mix inh: inhibitors of human coagulation factor XIa, pooled mixtures. P03951. purified FXIa, fluorogenic substrate. inhibition, % at 5 µM. 62,000 compounds, 0.19% hits;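 further: each value is inhibition by a whole ten-compound pool holding the compound; 0% = enzyme with no mixture and 100% = wells lacking enzyme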
The depositor's hits bear a star; . = not tested or not shown. Only some compounds are listed: those with a hit (about 7.4% of all), similar ones and a draw of the others. Unless noted, no stated cut-off is given here; in the data, active means inhibition above about 20% (passing the limit was not always enough); inactive means the rest.

SMILES | M1 ag | M1 antag | hDAT+cocaine | D1 allo mod | FXIIa inh mix | FXIa mix inh
CCOC(=O)C1=C(C)OC(N)=C(C#N)C1c1c(C)nn(-c2ccccc2)c1Cl (stereo not given) | 0.84 | 0.028 | -7.4* | 1.1 | -2 | 6
COc1cc(C2C3=C(CC(C)(C)CC3=O)Nc3c2c(=O)[nH]c(=O)n3Cc2ccccc2)ccc1O (stereo not given) | -1.6 | 0.32 | . | -0.29 | -21 | 1
CN(C)CCCNS(=O)(=O)c1ccc(Oc2ncc(C(F)(F)F)cc2Cl)cc1 | . | . | -0.087 | . | . | .
COC(=O)C1=C(C)N=c2s/c(=C/c3ccoc3)c(=O)n2C1c1ccccc1 (stereo not given) | 0.16 | -0.12 | -0.48 | -3.6* | 2 | 8
CN(C)CCCNC(=O)C1CCNCC1 | -0.018 | -0.08 | 0.51 | -3* | 0 | 3
CCn1nnc(NC(=O)c2cccnc2)n1 | -0.96 | 0.77* | -0.32 | 0.0048 | 7 | 1
CCOC(=O)N1CCN(S(=O)(=O)c2cc(Cl)c(OC)cc2Cl)CC1 | -0.26 | 0.043 | 1.6* | 0.94 | 10 | 0
COC(=O)CSc1nnc(SCc2ccc(OC)cc2)s1 | 0.34 | -0.31 | . | -2.3* | 4 | 2
COc1ccc(NC(=O)Nc2ccc3c(c2)N(C)C(=O)CS3)cc1Cl | . | . | 0.39 | . | . | .
CCOC(=O)c1c(C)c(C(=O)NC2CCCCCC2)c(C)n1C | -0.5 | -0.026 | 0.68 | 0.41 | 6 | -4
COC(=O)c1cccc(N2C(=O)c3ccccc3S2(=O)=O)c1 | 0.29 | 0.39 | 0.26 | -1.5 | 3 | 4
Cc1cccc(NS(=O)(=O)c2cccs2)c1 | . | . | -0.22 | . | . | .
CCOc1ccc(OCc2ccc(C(=O)O)o2)cc1 | . | . | -0.76 | -5.1* | -6 | -3
Cc1cc(C(=O)NC2CCCC2)on1 | 1.2 | 0.18 | -0.89 | -0.4 | 12 | 10
Cc1cc(NC(=O)CCS(=O)(=O)c2nc(-c3ccccc3)cc(C(F)(F)F)n2)no1 | . | . | 0.48 | 1.4 | 4 | 8
Cc1c(C(=O)NC2=NCCS2)oc2ccccc12 | -0.092 | 0.3 | 0.76 | -4.9* | 6 | -1
Cc1cc(NC(=O)c2cc3nc(C4CC4)cc(C(F)(F)F)n3n2)no1 | -0.9 | 0.16 | -0.011 | 0.021 | 10 | 5
CCC(=O)N1c2ccccc2-c2nnc(SC)nc2OC1c1ccc(OC)c(OC)c1 (stereo not given) | -0.05 | -1 | 0.76 | 0.18 | 8 | 3
CC1(c2ccc(OC(F)F)cc2)NC(=O)N(CC(=O)Nc2ccc3c(c2)OCO3)C1=O (stereo not given) | 23* | 0.25 | 1.6 | 0.8 | 31 | 31
Cc1ccc(NC(=O)C2CC=CCC2C(=O)N2CCCCC2)cc1 (stereo not given) | 0.7 | -0.16 | -0.92 | 0.35 | 7 | -4
CC(NC(=O)Nc1cccnc1)(C(F)(F)F)C(F)(F)F | -1.4 | 0.032 | -1.1 | . | . | .
CCCc1nc2c(nnn2Cc2ccccc2F)c(=O)[nH]1 | . | . | -0.022 | . | . | .
Cc1ccc(C(=O)Nc2ccc(S(=O)(=O)N3CCc4ccccc4C3)cc2)o1 | 0.21 | 0.14 | -0.015 | -0.02 | 4 | -4
O=C(Nc1nnc(C2CCCCC2)s1)c1ccco1 | -1.5 | 0.55 | -1.7* | 0.018 | 1 | 0
CCCC(=O)Nc1nn(CCC)c2nc3ccccc3cc12 | -0.026 | -0.075 | 2.1* | . | . | .
SMILES | M1 ag | M1 antag | hDAT+cocaine | D1 allo mod | FXIIa inh mix | FXIa mix inh
CCCCOC(=O)C1=C(C)Nc2ncnn2C1c1cccc(OC)c1OC (stereo not given) | 0.057 | 0.019 | -2.9* | 0.035 | 3 | -1
O=C(Nc1ccc(S(=O)(=O)NCc2ccccc2)cc1)c1ccc(Br)o1 | . | . | -0.26 | . | . | .
Cc1cccc(C)c1OCCCCc1c(C)n[nH]c1C | 0.14 | -0.85 | 0.91 | -0.55 | 0 | -5
CCCC(=O)Nc1nc2ccc(S(N)(=O)=O)cc2s1 | 0.28 | -0.057 | 0.58 | 0.96 | 22* | 3
CCOC(=O)c1sc(NC(=O)/C=C/c2cnn(CC)c2C)c(C(=O)OCC)c1C | . | . | 0.00032 | . | . | .
Cc1ccc(C)c(CSc2nnc(-c3ccccn3)n2N)c1 | 0.36 | -0.0096 | -0.95 | 0.5 | 6 | -1
O=C(c1ccc(Br)o1)N1CCN(c2ccccn2)CC1 | 0.2 | -0.75 | 2.4* | -0.58 | 1 | 10
c1ccc(-c2noc(-c3ccc4ccccc4c3)n2)cc1 | -0.073 | 0.32 | 0.12 | -7* | -4 | 7
CCOC(=O)c1c(-c2ccccc2)csc1NC(=O)CSc1nnnn1C | 3.2* | -0.62 | -0.31 | 0.38 | 1 | 3
CCOC(=O)c1oc2nc(CC(C)C)c3c(c2c1N)CCC3 | . | . | -1.3 | . | . | .
CCCN1C2CCCC1CC(NC(=O)c1ccc(F)cc1)C2 (stereo not given) | 0.28 | -0.6 | -0.032 | -2.2* | 2 | 3
COCCn1c(=NC(=O)c2ccc3c(c2)OCO3)c(C#N)cc2c(=O)n3cccc(C)c3nc21 | 0.66 | -0.017 | -2.2* | 0.7 | -3 | 4
O=C(Oc1ccnc2cc(Cl)ccc12)N1CCOCC1 | -0.036 | 0.36 | 1.6 | 0.82 | -12 | 0
